Hits are enriched below; roughly 12% of the tested compounds scored in any of these assays.
G9a inh: qHTS Assay for Inhibitors of Histone Lysine Methyltransferase G9a; Potency, µM (titrated, usually from 102 µM), without a hit: at the top dose activity, negative = inhibition, usual class: inhibitors; G9a H3K9 monomethylation, AlphaScreen, 2 h; Histone-lysine N-methyltransferase EHMT2 (Homo sapiens), Q96KQ7; 8.8% of 350,000 active; note: % is set by controls: 0 for no effect and ±100 for the full control effect; nearly all actives have a fitted effect of over 75% in size
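Using a bead-based AlphaScreen, monomethylated H3K9 product from 2 h room-temperature reactions (G9a 20 nM, peptide 500 nM, SAM 20 uM) was detected with 0.5 ug/mL rabbit anti-H3K9me1 antibody.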
PLK1 PBD inh: qHTS for Inhibitors of PLK1-PDB (polo-like kinase 1 - polo-box domain): Primary Screen | Serine/threonine-protein kinase PLK1 (Homo sapiens), P53350 | 2.8% of 360,000 active | Potency, µM, for inactives: max response, negative = inhibition, usual class: inhibitors | Plk1 PBD binding of FITC phosphopeptide, fluorescence polarization; note: series mostly up to about 57 µM; % is set by controls: 0 for no effect and ±100 for the full control effect; nearly all actives have a fitted effect of over 65% in size
Target sequence (P53350 whole entry, looked up, the tested form may be a part): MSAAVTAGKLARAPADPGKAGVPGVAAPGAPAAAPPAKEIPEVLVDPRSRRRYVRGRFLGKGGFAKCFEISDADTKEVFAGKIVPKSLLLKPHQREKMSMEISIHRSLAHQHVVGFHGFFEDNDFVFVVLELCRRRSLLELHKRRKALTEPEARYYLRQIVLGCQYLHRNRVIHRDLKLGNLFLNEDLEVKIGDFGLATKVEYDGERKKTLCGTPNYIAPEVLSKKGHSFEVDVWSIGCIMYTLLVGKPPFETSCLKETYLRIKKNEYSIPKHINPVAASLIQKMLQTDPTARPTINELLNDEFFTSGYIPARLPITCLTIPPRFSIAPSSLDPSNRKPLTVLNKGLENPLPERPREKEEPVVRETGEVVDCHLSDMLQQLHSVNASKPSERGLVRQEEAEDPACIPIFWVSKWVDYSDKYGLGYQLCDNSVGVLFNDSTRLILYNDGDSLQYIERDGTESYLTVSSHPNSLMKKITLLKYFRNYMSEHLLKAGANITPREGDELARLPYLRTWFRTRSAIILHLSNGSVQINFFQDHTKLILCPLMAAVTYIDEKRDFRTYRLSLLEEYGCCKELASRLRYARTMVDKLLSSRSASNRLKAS
HP1b chromo inh: HTS for Inhibitors of HP1-beta Chromodomain Interactions with Methylated Histone Tails. Chromobox protein homolog 1 (Homo sapiens), P83916. AlphaScreen HP1-beta / biotin-H3K9me3 peptide binding. Potency, µM (doses to about 114 µM), inactives show top-dose activity change, negative = inhibition, hits mostly inhibitors. 0.56% of 390,000 active; note: nearly all actives have a fitted effect of over 70% in size
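Compound inhibition of the preformed complex between 50 nM HP1-beta and 50 nM biotinylated H3K9me3 peptide was read by AlphaScreen. Buffer was PBS pH 7.4 with 0.01% Tween-20. Incubations ran 30 min at room temperature, with 10 ug/mL donor/acceptor beads.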
JMJD2A Tudor inh: qHTS Assay for Inhibitors of JMJD2A-Tudor Domain; AlphaScreen JMJD2A-Tudor / H3K4me3 peptide binding; 4.4% of 390,000 active; AID 504339, 2011; Potency, µM (titrated, usually from 114 µM), for inactives: at the highest dose activity change, negative = inhibition, actives largely listed as inhibitors; note: % is set by controls: 0 for no effect and ±100 for the full control effect; nearly all actives have a fitted effect of over 50% in size
Sfp inh: qHTS Assay for Inhibitors of Bacillus subtilis Sfp phosphopantetheinyl transferase (PPTase) | 4'-phosphopantetheinyl transferase ffp (Bacillus subtilis), Q9F4F7 | Biochemical Sfp PPTase activity, qHTS | Potency, µM, inactives show largest response in the series, negative = inhibition, actives largely listed as inhibitors | 3.5% of 310,000 active;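 note: the enzyme is Sfp with the accession as filed and its product quenches rhodamine fluorescence; 0% = enzyme reaction without inhibitor and -100% = no enzyme wells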
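Buffer: 50 mM Hepes-Na pH 7.6, 10 mM MgCl2, 0.01% Nonidet P-40, 0.01% BSA. Enzyme 15 nM, pre-exposed to compound 15 min; substrates then added and fluorescence change tracked over 30 min.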
BAZ2B inh: qHTS Assay for Inhibitors of BAZ2B | 4.4% of 360,000 active | Potency, µM (series often up to 114 µM), inactives show at the highest dose activity change, negative = inhibition, actives largely listed as inhibitors | AlphaScreen BAZ2B-H3K14Ac peptide displacement; note: % is set by controls: 0 for no effect and ±100 for the full control effect; nearly all actives have a fitted effect of over 60% in size
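In this displacement format the biotinylated H3(5-23) peptide acetylated at Lys14 serves as ligand at 50 nM, with BAZ2B at 50 nM in PBS pH 7.4 containing 0.01% Tween-20. Donor and acceptor beads are 10 ug/mL final.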
An asterisk follows results filed as active; ? = inconclusive; · = no result given; [ ] = dose if it differs, or a comment. Calls come from the whole dose curve; as a rule, active = well fitted curve in the direction sought with a large enough effect; inconclusive = small, poorly fitted or top-dose-only effect, or another doubt; inactive = no such curve, though single readings can be large; an effect the other way counts as inactive or inconclusive. Potency is the fitted concentration of half-maximal effect.

SMILES	G9a inh	PLK1 PBD inh	HP1b chromo inh	JMJD2A Tudor inh	Sfp inh	BAZ2B inh
N#CCSc1ccccc1NC(=O)CN1C(=O)C2CC=CCC2C1=O (stereo not given)	44.7µM*	-5.7%	9.6%	-15.7%	·	10.9%
COCc1nnc(NC(=O)CCc2ccccc2)s1	11.2µM*	-11.0%	62.8%	-11.7%	3.5%	-14.1%
Cc1cccc(C(=O)NC2CCN(C(=O)Nc3ccc(F)cc3)CC2)c1	79.4µM*	-10.6%	-4.9%	-1.4%	10.6%	-2.1%
COc1ccc(C=Nc2ccc3[nH]ncc3c2)c(O)c1	·	4.0%	24.7%	1.4%	3.3%	?
COc1ccc(Nc2cc(C)nc3ccc(OC)cc23)cc1	·	-4.1%	12.3%	-20.5%	-13.6%	-3.2%
O=C1CC(Sc2ncccn2)C(=O)N1c1ccccc1 (stereo not given)	?	-2.6%	62.7%	-1.3%	-2.5%	-5.8%
Cc1cc(C)n2nc(-c3ccsc3-n3c(C)ccc3C)cc2n1	50.1µM*	-23.2%	-7.3%	?	50.1µM*	-36.1%
COc1ccccc1NS(=O)(=O)c1cc(NC(=O)Cc2n[nH]c(=O)c3ccccc23)ccc1Cl	·	0.1%	3.9%	-28.1%	·	·
O=C(Cc1ccccc1Cl)NC1(O)C(=O)c2ccccc2C1=O	56.2µM*	-22.6%	49.0%	-2.4%	7.4%	-0.1%
O=C(NC1(C(F)(F)F)C(=O)Nc2c1c(=O)[nH]c(=O)n2CCc1ccccc1)c1ccc(Cl)cc1Cl (stereo not given)	4.7%[59 µM]	·	27.1%	-1.1%	·	-13.9%
COc1ccc(C2CC(c3cccs3)=NN2c2nc(-c3ccccc3)cs2)cc1OC (stereo not given)	?	?	0.5%	2.8%	44.7µM*	-4.4%
COc1ccccc1N1CCN(c2c(CN3CCCC3)c(=O)oc3ccccc23)CC1	-20.8%[59 µM]	·	-17.9%	-14.7%	·	-18.8%
CC(C)(C)OC(=O)NCc1nnc(C(C(=O)OCc2ccccc2)c2ccccc2)s1 (stereo not given)	·	·	·	-18.5%	·	·
CC(=C\C(=O)O)/C(=C/c1ccco1)C(=O)O	44.7µM*	-26.1%	53.9%	-34.5%	-4.6%	-25.0%
Cc1noc(C(=O)N2CCN(Cc3ccc4c(c3)OCO4)CC2)c1Cl	?	1.0%	28.8%	-8.3%	9.5%	-30.6%
CC(=O)c1sc(NC(=O)c2ccc(Cn3cc(Br)cn3)o2)nc1C	44.7µM*	-21.6%	16.1%	-13.9%	11.8%	-8.5%
Cc1ccc(OCC(O)CN2CCN(CC(O)COC(C)C)CC2)c(C(C)(C)C)c1 (stereo not given)	9.3%[12.7 µM]	4.5%	23.2%	-16.1%	3.4%	0.6%
CCCCNC(=S)N1CCn2cccc2C1c1ccccc1 (stereo not given)	56.2µM*	1.9%	7.2%	-24.0%	7.3%	·
CN1/C(=C\C=[N+](C)c2ccccc2)C(C)(C)c2ccccc21	?	-7.2%	15.3%	35.5µM*	?	-35.8%
COc1ccc(CCNC(=O)C(=O)NCC(c2cccs2)S(=O)(=O)c2ccc(F)cc2)cc1 (stereo not given)	-33.3%[59 µM]	·	37.7%	-6.2%	·	5.0%
O=C(Cn1cc(SCc2ccc(Cl)cc2)c2ccccc21)N1CCCC1	-6.8%[59 µM]	·	42.2%	-16.5%	·	6.0%
CCOc1ccc(C2C=C(c3ccc(C)cc3)Nc3nnnn32)cc1 (stereo not given)	50.1µM*	26.7µM*	36.6%	-9.9%[57.1 µM]	-10.5%	?
CC(C)Cn1c(=O)c2sccc2n2c(CCCC(=O)NCCc3ccccc3)nnc12	7.2%[59 µM]	·	31.1%	2.6%	·	-20.3%
COc1ccccc1CNC(=O)CCCCn1c(=O)c2ccccc2n(Cc2ccccc2F)c1=O	-23.7%[59 µM]	·	20.4%	-3.4%	·	-0.1%
CCN(CC)c1ccc(-c2n[nH]c(=S)n2-c2ccccc2C)cc1	?	-11.3%	-0.4%	-26.8%	?	?
CC(C)c1onc(-c2c(Cl)cccc2Cl)c1COc1ccc(/C=C/c2cccc(C(=O)O)c2)c(Cl)c1	·	·	·	·	-27.6%	·

Bioassay records from PubChem.
